# Hit rate of the full screen: of about 69,000 compounds, about 8,600 (12%) showed an effect of 50% or more. The sample as a whole holds a higher share of strong results than the screen did.
# Test system: Plasmodium berghei
# Test: Screen against P. berghei liver stage (PbLuc), transformed with Luciferase, at 10uM
# Format: functional, HepG2
# Settings: tested at 10 uM
row,SMILES,INHIBITION
1,N#Cc1ccc(NCCS(=O)(=O)N2CCc3ccccc32)nc1,14%
2,Cc1cccc(OC2(C(=O)O)CCN(C(=O)CCc3ccco3)CC2)c1,16.6%
3,CCCN1CCN(C(=O)Cn2nc(C(F)(F)F)c(Br)c2C2CC2)CC1,64.7%
4,CC(C)OCCSc1nnnn1C1CCOCC1,26.9%
5,CC(C)(C)Oc1ccncc1NCc1cscn1,70.3%
6,CC(C)N1CCC2(CC1)C(=O)N(CCN(C)C)c1ccccc12,49.4%
7,O=S(=O)(N1CCCCC1)N1CCc2nc(C3CCNCC3)ncc2C1,22.2%
8,CNC(=O)c1cn[nH]c1C1(C)CCCN(Cc2ccccc2OC)C1 (stereo not drawn),72.5%
9,CC(C)c1nc(CN2CCN(Cc3ccccn3)CC2)cs1,-53.5%
10,Cn1c(C(=O)Nc2nc[nH]n2)cc2ccccc21,41.9%
11,CN1CCC(Nc2ccc(F)cc2OCC(F)(F)F)C1=O (stereo not drawn),-0.378%
12,Fc1ccc(C(NCc2nnc(C3CC3)o2)C2CCC2)cc1 (stereo not drawn),23.9%
13,CC(=O)N(Cc1noc(C)n1)C1CCN(Cc2ccc(C#N)cc2)C1 (stereo not drawn),27.4%
14,O=C(Cc1cccs1)N1CCC2(CC1)COCCN2CC1CC1,21.7%
15,CC(=O)NCC(=O)N1CCC(C2CCN(Cc3ccc(Cl)cc3)C2)CC1 (stereo not drawn),26.9%
16,CCN(CC)CCCNC(=O)c1nn(CC)cc1Cl,35.8%
17,CCc1nc(C)c(C(=O)NCCNC(=O)c2cccs2)s1,58%
18,Cc1cc(C)c(CNC(=O)NCC(O)c2ccc(Cl)cc2)c(=O)[nH]1 (stereo not drawn),29.2%
19,CC(C)Oc1cccc(CN(C)C(=O)Nc2cccn(C)c2=O)c1,-15%
20,Cc1cnc(C(=O)N2CCCN(Cc3cnn(C(C)C)c3)CC2)cn1,9.06%
21,Cc1nn(C)c(N(C)C)c1CNCc1cccc(Br)c1,-22.1%
22,Cc1nc(CO[C@H]2CN(C(=O)c3cccn3C)[C@@H]3COC[C@H]23)cs1,38.5%

row,SMILES,INHIBITION
1,CC(C)Cc1noc(CN2CCCN(C(=O)c3ccccc3Cl)CC2)n1,37.2%
2,COc1ccc2c(c1)OCC(CNC(=O)c1cc[nH]c1C)C2 (stereo not drawn),-3.83%
3,CCc1nc(CN2CCCN(CC(=O)N3CCOCC3)CC2)no1,13.8%
4,Cc1nc(C)n(CC2CCCN2CCc2cccs2)n1 (stereo not drawn),52%
5,COc1ccccc1C(=O)N1CCN(C(=O)CCCc2cn[nH]c2)CC1,32%
6,O=C(C1=COCCO1)N1CC(Oc2nc3c(C(F)(F)F)cccc3s2)C1,81.1%
7,CC(C)CN1C(=O)CO[C@@H]2CN(C(=O)N3CCOCC3)C[C@H]21,29%
8,CCn1nc(C)c(CN(CCOC)C(=O)c2ccc(=O)[nH]n2)c1C,-65%
9,Cc1ncsc1-c1nnc(C2CCN(Cc3ccc(Cl)cc3)CC2)o1,76.8%
10,COc1cc(N2CC[C@@H]3O[C@@H](c4ccnc(C)n4)C[C@H]3C2)ncn1,45.8%
11,Cn1cc(CN2CCOC3(CCCN(c4cccc(F)c4)C3)C2)cn1 (stereo not drawn),73%
12,CCCc1nnc(N2CCC(N3CCCCCC3)CC2)o1,23.3%
13,COCCNC(=O)Cn1cc(OCc2ccc(F)cc2)c(=O)cc1C,25.8%
14,Cc1cc(O)nc(C2CCCN(CCO)C2)n1 (stereo not drawn),-0.232%
15,Cc1noc(C(C)N2CCN(CC(=O)N3CCCC3)CC2)n1 (stereo not drawn),8.99%
16,CCC[C@@H]1CN(Cc2ccccc2C#N)C[C@H]1NC(C)=O,17.5%
17,N#Cc1cn[nH]c1NCc1cc(Cl)cc(Cl)c1O,62.2%
18,CN(CC1(C)COC1)C(=O)c1cc(-c2cnn(C)c2)nc2ccccc12,9.7%
19,Cc1occc1C(=O)N1CCC2(CC1)CN(c1ccccn1)CCO2,14.8%
20,Cc1[nH]nc(CCC(=O)NCC2COc3ccccc3C2)c1C (stereo not drawn),13.7%
21,CC(C)Oc1ncnc2c1CCN(Cc1ccoc1)CC2,8.85%
22,CCN(CC)Cc1cn2c(n1)CN(C(=O)c1cc(C)on1)CC2,38.1%

row,SMILES,INHIBITION
1,COCCCNc1nc(CNC(=O)C2CCC2)cc(-c2ccco2)n1,-3.34%
2,Cc1nn(C)c(Cl)c1C1CCCN1Cc1nnc(C2CC2)o1 (stereo not drawn),-31.1%
3,CN(C)S(=O)(=O)NCc1cccnc1Oc1ccc(F)cc1F,31.7%
4,CN(Cc1ccc(-n2cccn2)cc1)Cc1cnc(N(C)C)nc1,37.4%
5,Cc1cnccc1-c1cnn(CCNC(=O)c2cccnc2)c1C1CC1,16.5%
6,CC1CN(CC(=O)Nc2ccncc2)CCN1c1nccs1 (stereo not drawn),21.6%
7,Cc1ccc(F)cc1-n1c(CCCN2CCOCC2)n[nH]c1=O,39.4%
8,Cc1ccc(N2CCCN(CC3CC3)C(C(C)C)C2)nn1 (stereo not drawn),23%
9,CCn1cnnc1CNC(=O)N1CCC(CN2CCOCC2)CC1,-11.4%
10,Cc1cccc(C2(CNC(=O)CO)CCCC2)c1,21.5%
11,COc1cccc(C(=O)N2CCOC3(CCCN(C(C)=O)C3)C2)c1 (stereo not drawn),33.4%
12,CC1CN(C)CCN1C(=O)Nc1nc(-c2ccc[nH]2)cs1 (stereo not drawn),6.33%
13,CCS(=O)(=O)N1CCCc2ccc(NC(=O)Cc3ccc(F)cc3)cc21,56.1%
14,CS(=O)(=O)CCN(CCc1cccc(F)c1)C1CC1,30.9%
15,O=c1ccc2c(n1Cc1cccnc1)CCN(C1CCOC1)CC2 (stereo not drawn),39.4%
16,CCc1n[nH]c(C2CN(CCc3ccncc3)CCO2)n1 (stereo not drawn),23.6%
17,Cc1nc(CN2CCCC2c2nc(C(C)C)no2)cs1 (stereo not drawn),36.8%
18,O=S(=O)(c1ccc2c(c1)OCCO2)N1CCc2ccccc2C1,57.6%
19,CCOc1ccccc1-n1c(C2CCC2)n[nH]c1=O,-27.5%
20,COc1ccccc1C(C)N(C)Cc1nc2c(cnn2C)c(=O)[nH]1 (stereo not drawn),-75.245%
21,CNc1ncc(CN(C)C(=O)c2cccc(-n3cnnc3)c2)cn1,28.5%
22,CCOCCN1C[C@@H]2CCCO[C@@H]2[C@H](NC(=O)c2cnoc2C)C1,32.1%

row,SMILES,INHIBITION
1,O=C(NC1CCCN(c2ccccc2Cl)C1)c1ccc(=O)[nH]n1 (stereo not drawn),28.7%
2,CN(Cc1cscn1)C(=O)C(c1ccccc1)N1CCSCC1 (stereo not drawn),60.3%
3,CN(CCc1cccs1)C(=O)Nc1cccc(S(C)(=O)=O)c1,-93.6%
4,Cc1cc(C)c2nc(CNCCNS(C)(=O)=O)cc(O)c2c1,43.9%
5,O=C1[C@H]2CN(C3CCOC3)C[C@H]2CN1c1ccccc1 (stereo partly drawn),10.5%
6,c1cnnc(N2CCCC2CNCCc2cccs2)c1 (stereo not drawn),91%
7,Cc1c(C(=O)N2CCCC(n3cncn3)C2)cnn1C (stereo not drawn),1.75%
8,Cn1cc(CN2CCc3nc4ccccc4c(=O)n3CC2)cn1,-10.2%
9,CCN(c1ccsc1C(=O)N1CCCCC1)S(=O)(=O)c1ccccc1,-10.8%
10,COc1ncc(CN2CCOC(C)(C(=O)N3CCOCC3)C2)cn1 (stereo not drawn),41.2%
11,O=C(CCc1cccnc1)N(Cc1ccsc1)CC1CCCO1 (stereo not drawn),-9.86%
12,CCc1cc(O)nc(C2CCCN2C(=O)COC)n1 (stereo not drawn),30.8%
13,CN(C)Cc1cncc2c1CCN(Cc1cnn(C)c1)C2,59.8%
14,Cc1cc(CNC2(c3ccccc3F)CC2)no1,-4.73%
15,N#Cc1cc(S(N)(=O)=O)ccc1N1CCc2c(Cl)cccc2C1,9.52%
16,COc1cc(C(=O)NS(=O)(=O)c2cccc(C#N)c2)cc(Cl)c1OC,-5.25%
17,Cc1cc(CN(CC(N)=O)CC(C)C)no1,7.39%
18,CNC(=O)c1cccc(NC(=O)c2ccnc(N(C)C)c2)c1C,53.9%
19,Cc1ccccc1C(=O)N1CC[C@@H](N(C)C)[C@@H]1Cc1cnn(C)c1,34.6%
20,Cc1cccc(OCC(O)CNCc2c(C)nn(C)c2N(C)C)c1 (stereo not drawn),-45.2%
21,COCCCNC(=O)NCc1cccn1Cc1ccccc1C,60.7%
22,CCc1nnc2n1CCN(C(=O)c1nc(-c3ccco3)sc1C)C2,21.5%

row,SMILES,INHIBITION
1,CN1CCCC2(CCN(C(=O)Cn3ncc4ccccc4c3=O)C2)C1=O (stereo not drawn),21.2%
2,COCC(=O)N1CCCC(c2cc(C(F)F)n3ncnc3n2)C1 (stereo not drawn),59.3%
3,CN1CCN(C(=O)c2cnn(-c3ccccc3Cl)c2)CC1,14.1%
4,CC1(C)O[C@@](C)([C@H]2CC3(CCN(c4cnccn4)CC3)CO2)CC[C@@H]1O,30.55%
5,Cc1cc(C)c(CNC(=O)CC2CCCO2)c(=O)[nH]1 (stereo not drawn),14.55%
6,CCC[C@H]1CN(CCS(C)(=O)=O)C[C@@H]1NC(=O)c1cccnn1,-25.2%
7,COC[C@H]1CC[C@H]2[C@H](CCN2C(=O)c2ccncc2F)O1,8.52%
8,COc1c(Br)c(CC2CC(CO)=NO2)c(Br)c2c1OCO2 (stereo not drawn),42.4%
9,NCc1cnn(-c2ccccc2C(=O)NCCCn2ccnc2)c1,54.6%
10,CS(=O)(=O)Cc1ccc(C(=O)Nc2ccc3c(c2)C(=O)NC3)cc1,37.9%
11,CCNc1ncc(-c2cc(-c3ccn(C)c3)nc(N)c2C#N)cn1,36%
12,CN(C)C(=O)COCc1nnc2n1CCN(Cc1ccoc1)C2,45.8%
13,Cc1nc(O)ccc1C(=O)N1CCCC1c1nc(-c2ccccc2)n[nH]1 (stereo not drawn),69.8%
14,Cc1ccc(Cn2c(=O)[nH]c3cccnc3c2=O)cc1,-5.64%
15,CCc1nnc2n1CCN(Cc1ncc(-c3ccc(F)cc3)o1)C2,-3.235%
16,CCOC(=O)CCNC(=O)c1cc(Cl)cc2cccnc12,30.5%
17,O=C(Nc1nncs1)N1CCC(c2ccc(O)cc2)CC1,-1.45%
18,O=C(CCc1nccs1)N1CCCC(n2cccn2)C1 (stereo not drawn),38.5%
19,CC(C)C(=O)N1CCc2c(CN(C)Cc3ccco3)cncc2C1,-11.2%
20,CC(C)(C)c1cn(C2CCN(C(=O)c3cncnc3)CC2)nn1,54.4%
